# From PubChem BioAssay AID463173 (ICCB-Longwood Screening Facility, Harvard Medical School, 2010)
# Out of some 52,000 compounds screened, about 4,300 (8.3%) were called active. The sample as a whole holds a higher share of actives than the screen did. Unmarked numbers belong to inactive results. Rule as the data show it: active = survival mostly below about 52% (no sharp cut-off); inactive = mostly above about 56%.
# System: DeltatarO mutant
# Experiment: S. aureus survival, RN4220 and DeltatarO strains – OD600, teichoic acid synthesis inhibitors, primary screen (AID 463173)
# Conditions: S. aureus RN4220 wild type/DeltatarO growth, OD600, 18 h, stronger effect = lower value, screened at 18.75 µg/mL (by protocol)
row,Compound,survival
1,Cc1cccc(OCC(=O)Nc2cccc(C(=O)OCc3cc(=O)n4c(C)csc4n3)c2)c1,-5% (active)
2,COc1ccccc1NC(=O)N1CC=C(c2c[nH]c3ccccc23)CC1,42% (active)
3,Cc1ccc(CN(Cc2ccco2)C(=O)c2oc3cc(Br)ccc3c2C)cc1,43% (active)
4,CCC1CCCCN1CC(=O)Nc1cc(C)c2c(=O)oc3ccccc3c2n1 (stereo not given),98%
5,Cc1ccc(NC(=O)CN2C(=O)CCc3cc(S(=O)(=O)N4CCOCC4)ccc32)cc1F,47% (active)
6,COc1ccc(N(C)C(=O)c2nc(-c3cccc(F)c3)n3c2CCCCC3)c(OC)c1,74%
7,COc1ccc(-c2noc(CN(C)S(=O)(=O)c3c(C)cc(C)cc3C)n2)cc1OC,45%
8,CC(C)c1ccc2oc(-c3ccc(NC(=O)c4cc5ccccc5o4)cc3)nc2c1,48%
9,CCOc1ccccc1CNC(=O)C1CCN(C(=O)N2CC(CC)Oc3ccc(C)cc32)CC1 (stereo not given),71%
10,O=C(CSc1nc(-c2ccc(F)cc2)cc(C(F)(F)F)n1)NCCc1ccccc1,73%
11,CCN(CCCNC(=O)Cn1ncc2c([nH]c3ccc(C)cc32)c1=O)c1ccccc1,115%
12,CCc1nn(CC(=O)N2CCCCC2)c(=O)c2cc3sccc3n12,65%
13,Cc1cccc(N2CC(c3nc4ccccc4n3CCC3CCCCC3)CC2=O)c1 (stereo not given),31% (active)
14,COc1ccc(Br)cc1CNC(=O)c1cc(=O)[nH]c2ccc(S(=O)(=O)N3CCCCC3)cc12,84%
15,Cc1ccc(-c2nc3scc(CCNS(=O)(=O)c4ccc(Oc5ccccc5)cc4)n3n2)cc1,115%
16,COCCn1ccc2c(OCC(=O)Nc3cccc(OC)c3)cccc2c1=O,92%
17,CCOC(=O)c1cnc2c(OC)cccc2c1Nc1cccc(O)c1,61%
18,CC(C)C(OC(=O)c1cccs1)C(=O)NC1CCCC1 (stereo not given),96%
19,O=C(OCc1ccccc1)c1ccc(-c2nnn(Cc3ccccc3F)n2)cc1,98%
20,CCN1CCN(C(=O)c2ccc3c(c2)N(Cc2ccccc2F)C(=O)c2ccccc2S3=O)CC1 (stereo not given),105%
21,COc1cc(Nc2nc(SCc3cccc(Cl)c3)nc3ccccc23)cc(OC)c1,37% (active)
22,CCN(C(=O)CSc1nc(-c2ccccc2)no1)c1ccccc1,79%
23,CN1CC(=O)Nc2cc(C(=O)O)ccc21,87%

row,Compound,survival
1,CCc1ccc(OCC(=O)Nc2cc3oc4ccccc4c3cc2OC)c(Br)c1,123%
2,CN(C)CCN(Cc1ccccc1)S(=O)(=O)c1ccc(-c2cc(C(F)(F)F)on2)s1,87%
3,C=CCn1c(Br)nc2c1c(=O)n(C)c(=O)n2C,73%
4,Cc1ccc(NC(=O)Cn2c(=O)n(CCC(=O)NCc3ccc4c(c3)OCO4)c(=O)c3sccc32)c(C)c1,87% (active)
5,Cc1cc(C)cc(-n2ccnc(NCCc3ccccc3)c2=O)c1,101%
6,Cc1cccc(CNC(=O)c2cnc3sc(N4CCCCCC4)nn3c2=O)c1,99%
7,O=C(CN1C(=O)c2cccc3cccc1c23)N1CCCC1,85%
8,Cc1ccc(C(C)C)c(OCCCn2c(=O)oc3ccc(C)cc32)c1,-5% (active)
9,Cc1ccc(S(=O)(=O)Nc2ccc3nc(-c4ccc(F)cc4)oc3c2)cc1,11% (active)
10,CCc1ccccc1N1CC(c2nc3ccccc3n2CC(C)C)CC1=O (stereo not given),78%
11,Cc1ccc(NC(=O)Cn2nc(-c3ccncc3)ccc2=O)cc1Cl,120%
12,COc1cc(C(=O)NCc2nnnn2-c2ccc(C)c(C)c2)cc(OC)c1OC,98%
13,CNC(=O)c1cc(Nc2nnc(-c3ccc(O)cc3)c3ccccc23)ccc1OC,170%
14,CCCC(=O)C1=C(c2cccc(OC)c2)N(C(=O)CCC)n2c(C)nnc2S1,85%
15,CC1CCCN(S(=O)(=O)c2ccc3c(c2)CCN3C(=O)CCC(=O)O)C1 (stereo not given),96%
16,CC1CCc2c(sc3nnn(Cc4cccc(C(=O)OC(C)C)c4)c(=O)c23)C1 (stereo not given),78%
17,Cc1ccc(S(=O)(=O)N(CC(=O)NCCSc2ccc(Cl)cc2)c2cccc(Cl)c2)cc1,112%
18,CCN(CC)C(=O)c1sc(NC(C)=O)c(C(=O)OC)c1C,99%
19,CCCCNC(=O)C(CC)Sc1nnc(-c2ccc(F)cc2)c(-c2ccc(F)cc2)n1 (stereo not given),83%
20,CC(C)OCCCNC(=O)C(=O)Nc1c2c(nn1-c1ccccc1)CS(=O)(=O)C2,-5% (active)
21,Cc1cc(C)n(-c2nc3ccccc3nc2Nc2ccc(N(C)C)cc2)n1,-2% (active)
22,CCCCNC(=O)CCCn1c(=O)c2ccccc2n(Cc2c(C)cc(C)cc2C)c1=O,90%
23,Cc1cc(C)cc(NC(=O)c2cc(S(=O)(=O)NCCC3=CCCCC3)ccc2F)c1,67%

row,Compound,survival
1,COc1ccc(CNC(=O)CC(c2ccc(OC)c(OC)c2)N2Cc3ccccc3C2=O)cc1 (stereo not given),87%
2,Cc1ccc(-c2nnc3ccccc3c2C(=O)Nc2ccc(C)c(F)c2)cc1,80%
3,COC(=O)c1c(NC(=O)c2cc3ccccc3c(=O)o2)sc2c1CCCC2,89%
4,CCOc1cc(C2c3c(oc4ccccc4c3=O)C(=O)N2c2ccccn2)ccc1O (stereo not given),109%
5,Cc1ccc(-c2csc(=Nc3ccccc3)n2CCCO)cc1,5% (active)
6,C=C(C)CSc1nc2sc3c(c2c(=O)n1Cc1ccccc1)CC(C)(CC)OC3 (stereo not given),42% (active)
7,O=C(NCc1ccco1)c1ccc2c(c1)N(Cc1cccc(Cl)c1)C(=O)c1ccccc1S2(=O)=O,46% (active)
8,COc1ccc(-c2cc(C(F)(F)F)n3nc(C(=O)Nc4cccc(C(F)(F)F)c4)c(Br)c3n2)cc1,73%
9,O=C(Cn1c(C(=O)NCC2CCCO2)cc2sccc21)c1ccccc1 (stereo not given),103%
10,CCC(=O)N1CCc2cc(Br)cc(S(=O)(=O)CCC(=O)N3CCN(c4cccc(C)c4)C(C)C3)c21 (stereo not given),65%
11,COc1c(Cl)cc(Cl)cc1C(=O)Nc1cccc(-c2nc3ccccc3o2)c1C,109%
12,O=C(Cn1ccn(-c2cccc(Cl)c2)c(=O)c1=O)c1ccc(F)cc1,59%
13,CCN(CC)c1ccc(NC(=O)Cn2ncc3c(C)n(Cc4ccccc4F)c(C)c3c2=O)c(C)c1,79%
14,CC(C)Sc1ncc(Cl)c(C(=O)Nc2ccc(S(=O)(=O)N(C)c3ccccc3)cc2)n1,55%
15,N#C/C(=C\c1cn(Cc2ccc(C#N)cc2)c2ccccc12)C(=O)NCc1ccco1,67%
16,CC(=O)Nc1ccc(C)cc1-c1nc2ccccc2n(CC(=O)c2ccc(Cl)cc2)c1=O,82%
17,CCCOc1ccc(C2C(=O)N(C3CCCCC3)CC(=O)N2C2CCCCC2)cc1OC (stereo not given),91%
18,CC(C)(C)Nc1nc(OCC#N)nc(N2CCOCC2)n1,113%
19,Fc1ccc([C@@H]2Nc3ccccc3[C@@H]3C=CC[C@@H]32)cc1,56%
20,COc1ccc(NC(=O)C2CCN(S(=O)(=O)c3ccc4[nH]c5c(c4c3)CCCCC5)CC2)cc1,113%
21,Oc1c(C(c2ccccc2Cl)N2CCOCC2)sc2nc(-c3ccco3)nn12 (stereo not given),0% (active)
22,Cc1ccc(CNC(=O)c2ccc3c(c2)nc2n3CCCC2)cc1,86%
23,Oc1cccc(Nc2cc(-c3ccccc3)ncn2)c1,63%

row,Compound,survival
1,Cc1ccc(NCc2cc3cc4c(cc3n(CC(=O)Nc3ccc(C)cc3)c2=O)OCCO4)cc1,32% (active)
2,CC(=O)c1cccc(NC(=O)c2cc3sc(Cl)cc3n2C)c1,122%
3,CCOc1ccccc1C(=O)N(C)c1ccccc1,92%
4,CCOC(=O)c1sc(N2C(=O)c3oc4cc(C)c(C)cc4c(=O)c3C2c2cccc(O)c2)nc1C (stereo not given),78%
5,COc1cccc2cc(C(=O)NCCc3c(C)[nH]c4ccc(Br)cc34)c(=O)oc12,121%
6,Cc1cccc(N2CCN(C(=O)C3CCN(Cc4nc(-c5ccc(Cl)cc5)oc4C)CC3)CC2)c1C,60%
7,COc1ccc(C2CC(=O)Nc3c2c(C)nn3-c2nncc(-c3ccc(C)cc3)n2)c(OC)c1OC (stereo not given),83%
8,CCOC(=O)c1cccc(NC(=O)COc2ccc3c(C)cc(=O)oc3c2)c1,70%
9,CCCN(CCC)CCCNC(=O)Cn1ncc2c3ccccc3n(Cc3ccc(F)cc3)c2c1=O,91%
10,Cc1cc2c(=O)c(C(=O)c3ccncc3)cn(CC(=O)Nc3cccc(C)c3C)c2cc1C,94%
11,CCOC(=O)c1cc(OC(=O)c2ccccc2OC)n(-c2ccccc2)n1,54%
12,COc1cc(NC(=O)CSc2nc(-c3ccco3)cc(C(F)(F)F)n2)cc(OC)c1OC,54%
13,Cc1nc2ccn(Cc3cccs3)c(=O)c2cc1C(=O)N1CCN(c2ccccc2)CC1,83%
14,COc1cccc(CNC(=O)c2cc(S(=O)(=O)N3CCCCC3)c[nH]2)c1,64%
15,O=c1c2sc3ccccc3c2n(Cc2ccc(F)cc2)c(=O)n1Cc1ccco1,79%
16,CCOc1ccc(S(=O)(=O)NCC(c2ccc(N(C)C)cc2)N2CCc3ccccc32)cc1 (stereo not given),49%
17,COc1ccc(-c2cc3nc(C)c(CCC(=O)Nc4cccc(C(F)(F)F)c4)c(C)n3n2)c(OC)c1,92%
18,O=C(CSc1nc2c([nH]c3ccccc32)c(=O)n1-c1ccccc1)Nc1ccccc1F,96%
19,Cc1ccc(Cl)cc1NS(=O)(=O)c1ccc2oc(=O)c3ncn(C)c3c2c1,124%
20,Cc1cccc(-c2cc(NC(=O)c3ccccc3C)n(-c3ccccc3)n2)c1,80%
21,CC(C)n1c(C(=O)OC(C(=O)NCc2ccco2)c2cccnc2)cc2sccc21 (stereo not given),88%
